Reference: PubChem BioAssay (Tox21)
Active and inactive are the calls of the source. Calls come from the whole dose curve; as a rule, active = well fitted inhibition curve with a large enough effect in the repeat runs (not every such curve was filed as active); inconclusive = weak or mixed curves; inactive = flat fitted curve, though single readings scatter.
% is set by controls: 0 for no effect and ±100 for the full control effect.

These compounds were tested against Thyrotropin-releasing hormone receptor (Homo sapiens) (UniProt P34981) (assay: qHTS assay to identify small molecule antagonists of the thyrotropin-releasing hormone receptor (TRHR) signaling pathway (AID 1346877)). Conditions: TRHR-HEK293, TRH-induced calcium fluorescence, antagonist mode; series mostly up to 51.3 µM; activity, negative = inhibition: at the top concentration.
Chain of Thyrotropin-releasing hormone receptor (Homo sapiens) (P34981 whole entry, looked up): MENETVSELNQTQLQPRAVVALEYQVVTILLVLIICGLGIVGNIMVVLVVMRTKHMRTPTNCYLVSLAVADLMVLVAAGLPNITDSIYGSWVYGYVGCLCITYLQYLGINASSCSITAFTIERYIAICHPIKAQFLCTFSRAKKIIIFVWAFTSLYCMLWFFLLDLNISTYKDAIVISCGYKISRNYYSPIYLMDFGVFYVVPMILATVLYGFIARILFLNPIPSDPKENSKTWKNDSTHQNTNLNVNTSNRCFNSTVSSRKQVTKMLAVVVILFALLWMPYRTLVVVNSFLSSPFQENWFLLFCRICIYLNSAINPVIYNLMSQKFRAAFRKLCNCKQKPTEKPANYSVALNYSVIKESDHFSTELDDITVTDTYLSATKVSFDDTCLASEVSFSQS
Summary of the method: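 Calcium signal in dye-loaded TRHR/HEK293 cells; compounds added 5 min before TRH (1 nM final); fluorescence monitored 3 min at 1 s steps.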
With `O=C(c1ccc(O)cc1)c1ccc(Cl)cc1` the “activity, negative = inhibition” value was -10.1% (inactive). With `CCOC(=N)CC(=O)OCC` the “activity, negative = inhibition” value was 4.08% (inactive). In the case of `O=C(Nc1ccc([N+](=O)[O-])cc1)Nc1ccc([N+](=O)[O-])cc1`, the “activity, negative = inhibition” value is reported as -1.14% [at 23.6 µM] (inactive). In the case of `COc1cc2c(N3CCN(C(=O)Nc4ccc(OC(C)C)cc4)CC3)ncnc2cc1OCCCN1CCCCC1`, the “activity, negative = inhibition” value is reported as 1.48% [at 23.6 µM] (inactive). With `O=C(CCCN1CCC(O)(c2ccc(Br)cc2)CC1)c1ccc(F)cc1` the “activity, negative = inhibition” value was -0.817% [at 23.6 µM] (inactive). In the case of `CCc1c2c(nc3ccc(OC(=O)N4CCC(N5CCCCC5)CC4)cc13)-c1cc3c(c(=O)n1C2)COC(=O)[C@]3(O)CC`, the “activity, negative = inhibition” value is reported as 0.0114% [at 23.6 µM] (inactive). In the case of `CC1(C)C2=CCCC(C)(C)[C@]23CC[C@H]1C3`, the “activity, negative = inhibition” value is reported as 4.33% (inactive).
